Source: PubChem BioAssay AID1259415 (National Center for Advancing Translational Sciences (NCATS), 2018)
The campaign covered roughly 410,000 compounds. About 18,000 (4.4%) were called active. Roughly 7% stayed inconclusive and do not appear here. Many of the other results were omitted from the sample, so actives are more common in it than they were. Unmarked numbers belong to inactive results. No stated cut-off is given here; in the data, active means activity change below about -60%; inconclusive means no clear call, values can overlap the other calls; inactive means above about -39%.

Assay: qHTS Assay for inhibitors of the human cytomegalovirus (HCMV)
Conditions: HFF cells, HCMV-luciferase reporter, 72 h; at 57.5 µM; hits give low values
Source text: NCGC Assay Overview: Infection with human cytomegalovirus (HCMV) continues to pose significant threats for pregnant women and immunocompromised hosts. HCMV causes serious morbidity and mortality in transplant recipients, and congenital HCMV is the leading infectious cause of mental retardation and deafness in children. In the 1990s, the annual costs associated with the disease burden of congenital CMV were estimated at around $2 billion. A HCMV vaccine is not available yet and HCMV therapies result in intolerable side effects and emergence of drug resistant viruses. […] Towards this goal we have developed and characterized a luciferase HCMV reporter that was initially used in 96 well plates and then optimized to 1536-well plates for utilization in screening of the MLSMR collection, the NGCG diversity collection and the NCGC Pharmaceutical Collection of approved and investigational drugs.
NCGC Assay Protocol Summary:
This is a cell-based assay for HCMV inhibition in HFFs cells. The screening used 2 compound doses and the HCMV-luciferase at MOI of 1 PFU/cell. Cells were treated and infected with HCMV. At 72 h post infection cell lysates were collected and luciferase activity was determined using the Glomax-Multi + Detection System (Promega, Madison, WI). Data were normalized to the controls for basal activity (buffer only) and known HCMV inhibitors Salinmoycin.
1536-well assay protocol for the assay:
(1) Add 3 ul CMV/HFF cell culture. 1000 cells/well in DMEM nirmal media.
(2) Incubate 16 hr at 37C.
(3) Add 23 nl control compound, 10uM of Salinomycin.
(4) Add 23 nl compounds in DMSO solution.
(5) Add 3 ul CMV suspension. Final 1 puf/ul, Virus stock 2000pfu/ul
(6) Incubate 72 hrs at 37C.
(7) Add 4 ul OneGlo Luc Reagent.
(8) Incubate 5 min at room temperature.
On the % scale 0 is the no-effect control and ±100 the full control effect.

Structure (SMILES) | activity change, negative = inhibition
COc1ccc(OCCCn2c(C3CC(=O)N(c4ccc(F)cc4)C3)nc3ccccc32)cc1 (configuration not stated) | -13%
O=C(CCc1cn(Cc2ccc(F)cc2)c2ccccc12)NC1CCCCC1 | 4.53%
CCNC(=O)c1cc2n(n1)CCCN(Cc1ccc(C)cc1)C2=O | -3.42%
COC(=O)c1c(NC(=O)C(C)Oc2ccc(Cl)c(C)c2)sc(C)c1C (configuration not stated) | 24.4%
CCOC(=O)c1ccc(NC(=O)CSc2nc3c([nH]c4ccccc43)c(=O)n2C)cc1 | -81.7% (active)
NC1=NC(=O)C(Cc2cccc(Cl)c2Cl)S1 (configuration not stated) | -8.43%
Cc1nc2ccccc2c(-c2ccccc2)c1C(=O)c1ccccc1 | -104% (active)
Cc1nc2nc(SCC(=O)NC3CCC(C)CC3)nn2c(C)c1Cc1ccccc1Cl (configuration not stated) | -21.3%
COc1ccc(CCn2cc3c(c2-c2ccc(Br)cc2)c(=O)n(C)c(=O)n3C)cc1OC | 15.4%
CCCCn1c(=N)c(S(=O)(=O)c2ccccc2)cc2c(=O)n3cccc(C)c3nc21 | 12.5%
COc1cccc(C(=O)NC(=O)Nc2ccc(-c3cc(C(F)(F)F)nn3-c3ccccc3)cc2)c1 | -6.79%
O=C(CC(c1cccs1)N1Cc2ccccc2C1=O)Nc1ccc(F)c(F)c1 (configuration not stated) | -28.8%
COC(=O)C[C@@H]1C=C[C@@H](NC(=O)c2cccnc2)[C@@H](CO)O1 | -9.71%
COc1ccc(CN2CCNC(=O)C2CC(=O)NCc2cn[nH]c2-c2ccccc2)c(F)c1 (configuration not stated) | -65.5% (active)
Cc1ccc(C)c(Cn2c(=O)n(CCC(=O)NCc3ccc4c(c3)OCO4)c(=O)c3sccc32)c1 | -25.1%
CC1=C(C(=O)Nc2ccccc2)C(c2ccc(C)cc2)n2nc(SCc3ccccc3C)nc2N1 (configuration not stated) | 1.28%
CCS(=O)(=O)N1CCc2cc(C(=O)N3CCN(c4ccccc4OC)CC3)ccc21 | 10.3%
CCn1c(CSCc2c(Cl)cccc2Cl)n[nH]c1=S | -67.6% (active)
CSc1ccc(Cl)c(C(=O)OCC(=O)N2CC(C)OC(C)C2)c1 (configuration not stated) | -9.66%
CCCn1c(=N)c(C(=O)NCc2ccccc2)cc2c(=O)n3cccc(C)c3nc21 | -7.61%
COCCNC(=O)c1ccc(N2CCC3(CC2)OCCO3)c([N+](=O)[O-])c1 | -4.44%
c1cncc(CNC2=NCCC2)c1 | 46.1%
Cc1nc(N2CCOCC2)c2c(C)c(C(=O)Nc3ccc(C(F)(F)F)cc3)sc2n1 | -84.9% (active)
CC1=Nc2cc(C(=O)N3CCC(C)CC3)ccc2Sc2ccc(Cl)cc21 | -34.1%

Structure (SMILES) | activity change, negative = inhibition
CSc1nn(Cc2cccc(C)c2)c(N)c1S(=O)(=O)c1ccccc1 | -39.1%
COc1ccccc1Cc1c(-c2ccc(Cl)cc2)nc2ccc(Cl)cn12 | 13.1%
Cc1ccc(NC(=O)c2ccc(S(=O)(=O)NCC3CCCO3)cc2)cc1C (configuration not stated) | 0.647%
CCOc1cc2[nH]c(=S)n(Cc3ccc(C(=O)N4CCN(C)CC4)cc3)c(=O)c2cc1OCC | -95.9% (active)
CC1CCN(C(=O)c2cccc(S(=O)(=O)N3CCCc4ccccc43)c2)CC1 | -31.3%
CCOC(=O)C1=C(c2ccccc2)O/C(=C(/C(=O)OC)C(F)(F)F)S1 | 34.3%
CC(=O)c1ccc(OCC(=O)N(C)C2CCS(=O)(=O)C2)cc1 (configuration not stated) | -17%
Cc1ccc(S(=O)(=O)NCCC(=O)OCC(=O)N(C)c2ccccc2)cc1 | 2.56%
O=C(CCC1N=C2c3ccccc3N=C(SCc3ccccc3F)N2C1=O)NCCc1ccccc1 (configuration not stated) | -29%
CCn1c(NCCc2ccc(OC)c(OC)c2)nc2c1c(=O)n(C)c(=O)n2C | -71.3% (active)
CC(=O)Nc1cc(-c2ccc(N3CCN(C)CC3)cc2)cn2c(-c3ccc(F)cc3)cnc12 | -75.2% (active)
CCOC(=O)c1ccc(NC(=O)Cn2c(=O)cc(C)c3c(C)nn(-c4cccc(F)c4)c32)cc1 | 2.32%
OC[C@@H]1CN(Cc2ccncc2)C[C@H](n2cnc3c(N4CCN(c5ccccc5)CC4)ncnc32)O1 | -88% (active)
COc1cc(C(=O)NCc2ccncc2)cc(Br)c1OCc1ccccc1 | -62.2% (active)
O=C(CCSc1ccccc1)N1CCN(c2ccccc2F)CC1 | 72.3%
Cc1ccc2c(c1)N(C(=O)Nc1ccc(Br)cc1F)CCO2 | -2.87%
COc1ccc(CN2CCOC2=O)cc1OC | -13.1%
C=CCNC(=O)COc1coc(CN2CCN(Cc3ccccc3)CC2)cc1=O | -9%
O=C(CCNC(=O)c1ccccc1)NN=Cc1ccc(Br)o1 | -13.4%
Cc1ccc(CNC(=O)CCc2c(C)nn(-c3ccc(N4CCCC4)nn3)c2C)cc1 | 19.6%
O=C(Nc1ncc2c(n1)-c1ccccc1OC2)c1ccc(Cl)cc1 | 16.2%
CC(OC(=O)/C=C/c1ccccc1)C(=O)Nc1ccc(C(N)=O)cc1 (configuration not stated) | -26.6%
O=c1nc(N/N=C/c2ccco2)cn[nH]1 | -3.52%
